Test results from PubChem BioAssay (NCATS).
Inconclusive results are not listed. A call without a number means that no potency is given here. Values without a mark were called inactive. Active and inactive are the calls of the source. The call rests on the fitted dose curve; in most records, active means well fitted inhibition curve with a large enough effect; inconclusive means small, poorly fitted or top-dose-only effect; inactive means flat fitted curve, though single readings scatter. Where a SMILES comes first, the peptide text is derived from it. Bridges are numbered along the chain shown (N, C = ends). [ ]: non-standard residue; d: D form. hArg = N=C(N)NCCCC[C@H](N)C(=O)O; Mpa = O=C(O)CCS

How the values were obtained:
[1] = biological target: Glutathione peroxidase 1 (Homo sapiens) (UniProt P07203); experiment: Primary qHTS Assay for Inhibitors of Recombinant Selenoprotein Glutathione Peroxidase 1 (GPX1) (AID 1845191); further: nearly all actives have a fitted effect of over 65% in size; further: potency means the concentration at half of the fitted maximal effect
Sequence of Glutathione peroxidase 1 (Homo sapiens) (P07203 whole entry, looked up): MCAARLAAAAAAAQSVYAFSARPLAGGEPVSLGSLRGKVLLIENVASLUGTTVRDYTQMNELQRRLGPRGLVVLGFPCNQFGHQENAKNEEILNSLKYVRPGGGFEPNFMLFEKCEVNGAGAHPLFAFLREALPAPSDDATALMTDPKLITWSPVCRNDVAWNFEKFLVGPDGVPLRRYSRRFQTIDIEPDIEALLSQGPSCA
Summary of the method: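 GR-coupled assay: compounds preincubated 30 min at room temperature with GPX1, then reaction started with CHP; final 10 nM GPX1, 1 mM GSH, 0.5 mM CHP, 0.5 mM NADPH, 100 nM GR, 0.01% BSA, pH 7.5 Tris buffer. NADPH fluorescence (340/450 nm) read at 0 and 15 min.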

[2] = biological target: Phospholipid hydroperoxide glutathione peroxidase GPX4 (Homo sapiens) (UniProt P36969); experiment: Primary qHTS Assay for Inhibitors of Recombinant Selenoprotein Glutathione Peroxidase 4 (GPX4) (AID 1845192); further: nearly all actives have a fitted effect of over 65% in size
Sequence of Phospholipid hydroperoxide glutathione peroxidase GPX4 (Homo sapiens) (P36969 whole entry, looked up): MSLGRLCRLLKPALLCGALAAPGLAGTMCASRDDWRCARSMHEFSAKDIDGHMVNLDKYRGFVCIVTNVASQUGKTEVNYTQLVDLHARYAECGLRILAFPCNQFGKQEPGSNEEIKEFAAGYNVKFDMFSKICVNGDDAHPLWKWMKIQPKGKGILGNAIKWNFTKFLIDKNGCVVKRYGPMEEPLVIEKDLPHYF
Summary of the method: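 GR-coupled assay: recombinant GPX4 preincubated 30 min with compound at room temperature; final 200 nM GPX4, 1 mM GSH, 0.5 mM cumene hydroperoxide, 0.5 mM NADPH, 100 nM GR, 0.01% BSA, pH 7.5 Tris. NADPH fluorescence (340/450 nm) read at 0 and 15 min.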

[3] = qHTS profiling for inhibitors of Plasmodium falciparum proliferation (AID 504749); further: nearly all actives have a fitted effect of over 60% in size; further: potency means the concentration at half of the fitted maximal effect; settings: P. falciparum in erythrocytes, SYBR Green DNA, 72 h
Summary of the method: (§1)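 Readout was DNA-dye fluorescence from lysed cultures, ex 485/em 535 nm. Parasitized red cells had grown 72 h with compound; data scaled between 0.29 uM artemisinin and DMSO wells and corrected using vehicle-only plates.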

3D7 = experiment: as above; settings: P. falciparum in erythrocytes, SYBR Green DNA, 72 h; series mostly up to 28.7 µM
Summary of the method: as §1

7G8 = experiment: as above; settings: P. falciparum in erythrocytes, SYBR Green DNA, 72 h; series mostly up to 28.7 µM
Summary of the method: as §1

AA1029 = experiment: as above; settings: P. falciparum in erythrocytes, SYBR Green DNA, 72 h; series mostly up to 28.7 µM
Summary of the method: as §1

[4] = at 28.7 µM (top of the series), parasite line A
[5] = at 28.7 µM (top of the series), parasite line B
[6] = at 12.8 µM (top of the series), parasite line A
[7] = at 12.8 µM (top of the series), parasite line B

Compound | Potency [1] | Potency [2] | activity, negative = inhibition [3, 4] | activity, negative = inhibition [3, 5] | Potency (3D7) | Potency (7G8) | Potency (AA1029) | activity, negative = inhibition [3, 6] | activity, negative = inhibition [3, 7] | activity, negative = inhibition [1] | Potency ([3]; parasite line A) | Potency ([3]; parasite line B)
CC[N+](C)(CC)CCOC(=O)C1c2ccccc2Oc2ccccc21 | inactive | inactive | -12.5% | -20.9% | inactive | inactive | inactive | – | – | – | – | –
CCS(=O)(=O)CCn1c([N+](=O)[O-])cnc1C | inactive | inactive | – | – | inactive | inactive | inactive | -2.71% | -11.1% | – | – | –
CCCC(O)C(CC)CO (centres undefined) | inactive | inactive | 12.2% | 6.77% | inactive | inactive | inactive | – | – | – | – | –
NC(=O)[C@@H]1CSSCCC(=O)N[C@@H](CCCCN=C(N)N)C(=O)NCC(=O)N[C@@H](CC(=O)O)C(=O)N[C@@H](Cc2c[nH]c3ccccc23)C(=O)N2CCC[C@H]2C(=O)N1 ([Mpa][hArg]GDWPC-NH2; disulfide 1-7) | inactive | inactive | -6.16% | 11.6% | inactive | inactive | inactive | – | – | – | – | –
Cc1cc(O)cc(C)c1Cl | inactive | inactive | -2.51% | -4.56% | inactive | 10 µM (active) | inactive | – | – | – | – | –
CCOc1cc(NC(C)=O)ccc1C(=O)OC | inactive | inactive | 4.89% | 12.8% | inactive | inactive | inactive | – | – | – | – | –
O=C(O)COC(=O)Cc1ccccc1Nc1c(Cl)cccc1Cl | inactive | inactive | – | – | inactive | inactive | inactive | -3.73% | 2.28% | – | – | –
COc1ccc(O)cc1 | inactive | inactive | -6.25% | -15.4% | inactive | inactive | inactive | – | – | – | – | –
c1ccc2[nH]ccc2c1 | inactive | inactive | 15.1% | 19.4% | inactive | inactive | inactive | – | – | – | – | –
CC1CC(OC(=O)c2ccccc2O)CC(C)(C)C1 (centres undefined) | inactive | inactive | -5.75% | 14.6% | inactive | inactive | inactive | – | – | – | – | –
O=C(/C=C/c1ccccc1)OCc1ccccc1 | inactive | inactive | 4.66% | -29.4% | inactive | inactive | inactive | – | – | – | – | –
CC(C)(C)C(=O)OCOC(=O)[C@@H]1N2C(=O)[C@@H](NC(=O)[C@H](N)c3ccccc3)[C@H]2SC1(C)C | inactive | inactive | – | – | inactive | inactive | inactive | -1.26% | -15.3% | – | – | –
Cc1c(C)c2c(c(C)c1OC(=O)c1cccnc1)CC[C@@](C)(CCC[C@H](C)CCC[C@H](C)CCCC(C)C)O2 | inactive | inactive | -3.82% | -2.45% | inactive | inactive | inactive | – | – | – | – | –
FC(F)(F)C(Cl)Br (centres undefined) | inactive | inactive | 6.28% | 10.7% | inactive | inactive | inactive | – | – | – | – | –
CC(=O)Nc1ccccc1 | inactive | inactive | 1.91% | -0.613% | inactive | inactive | inactive | – | – | – | – | –
Cc1cc(C)nc(NS(=O)(=O)c2ccc(N)cc2)n1 | inactive | inactive | 7.93% | 10.9% | inactive | inactive | inactive | – | – | – | – | –
O=C(O)CCCc1ccccc1 | inactive | inactive | 3.34% | -0.114% | inactive | inactive | inactive | – | – | – | – | –
O=C(OOC(=O)c1ccccc1)c1ccccc1 | inactive | inactive | -10.4% | 7.71% | inactive | inactive | inactive | – | – | – | – | –
NCC1CCC(C(=O)Oc2ccc(CCC(=O)O)cc2)CC1 (centres undefined) | inactive | inactive | -0.969% | 4.31% | inactive | inactive | inactive | – | – | – | – | –
Cc1c(N(C)C)c(=O)n(-c2ccccc2)n1C | inactive | inactive | 13.7% | 18.1% | inactive | inactive | inactive | – | – | – | – | –
COc1ccc2cc(CCC(C)=O)ccc2c1 | inactive | inactive | – | – | inactive | inactive | inactive | 8.55% | 1.23% | – | – | –
CC(=O)N(CC(O)CO)c1c(I)c(C(=O)NCC(O)CO)c(I)c(C(=O)NCC(O)CO)c1I (centres undefined) | inactive | inactive | 7.48% | 5.34% | inactive | 11.2 µM (active) | inactive | – | – | – | – | –
OCc1ccc(Cl)cc1Cl | inactive | inactive | -3.83% | -17.4% | inactive | inactive | inactive | – | – | – | – | –
NCc1ccc(S(N)(=O)=O)cc1 | inactive | inactive | – | – | inactive | – | inactive | 6.73% | 11% | – | – | –
CC(=O)OC[C@H]1O[C@@](COC(C)=O)(O[C@H]2O[C@H](COC(C)=O)[C@@H](OC(C)=O)[C@H](OC(C)=O)[C@H]2OC(C)=O)[C@@H](OC(C)=O)[C@@H]1OC(C)=O | inactive | inactive | – | 21.3% | inactive | inactive | inactive | – | – | – | – | –
Cc1[nH]c(C)c(Cl)c(=O)c1Cl | inactive | inactive | – | – | – | 11.2 µM (active) | inactive | – | – | – | – | –
CC[N+](CC)(CC(=O)Nc1c(C)cccc1C)Cc1ccccc1 | inactive | inactive | 15.1% | 8.11% | inactive | inactive | inactive | – | – | – | – | –

Compound | Potency [1] | Potency [2] | activity, negative = inhibition [3, 4] | activity, negative = inhibition [3, 5] | Potency (3D7) | Potency (7G8) | Potency (AA1029) | activity, negative = inhibition [3, 6] | activity, negative = inhibition [3, 7] | activity, negative = inhibition [1] | Potency ([3]; parasite line A) | Potency ([3]; parasite line B)
COc1ccc(C(=O)NCc2ccc(OCCN(C)C)cc2)cc1OC | inactive | inactive | -0.299% | -0.981% | inactive | inactive | inactive | – | – | – | – | –
O=C1C(c2[nH]c3ccccc3c2O)=Nc2ccccc21 | inactive | inactive | – | – | – | – | inactive | – | – | – | – | –
CC(=O)N[C@@H](Cc1ccc(O)cc1)C(=O)O | inactive | inactive | 9.07% | 9.16% | inactive | – | inactive | – | – | – | – | –
CCCCCCCCCCOc1cc2c(=O)c(C(=O)OCC)c[nH]c2cc1OCC | – | – | – | – | 0.0022 µM (active) | 0.0028 µM (active) | 0.0025 µM (active) | – | – | -3.55% [at 4.49 µM] | 0.0009 µM (active) | 0.0022 µM (active)
Cc1c(I)c(=O)n(-c2ccccc2)n1C | inactive | inactive | 2.47% | – | inactive | inactive | inactive | – | – | – | – | –
COc1ccccc1Oc1c(NS(=O)(=O)c2ccc(C(C)(C)C)cc2)nc(-c2ncccn2)nc1OCCO | inactive | inactive | -4.92% | -14.6% | inactive | inactive | inactive | – | – | – | – | –
Cc1cc(C)c(NC(=O)CN(CC(=O)O)CC(=O)O)c(C)c1Br | inactive | inactive | – | – | inactive | inactive | – | – | – | – | – | –
Nc1ccc(C(=O)Oc2ccccc2)c(O)c1 | inactive | inactive | -10.9% | 5.45% | inactive | inactive | inactive | – | – | – | – | –
COc1nccnc1NS(=O)(=O)c1ccc(N)cc1 | inactive | inactive | 0.889% | -0.327% | – | inactive | inactive | – | – | – | – | –
NC(=O)CCCCC1CCSS1 (centres undefined) | inactive | inactive | -3.84% | -4.11% | inactive | – | inactive | – | – | – | – | –
Cc1cccc(Nc2ccccc2C(=O)O)c1C | inactive | inactive | -4.38% | 15.2% | inactive | inactive | inactive | – | – | – | – | –
O=C(O)CCC(=O)O | inactive | inactive | 10.3% | 13.7% | inactive | inactive | inactive | – | – | – | – | –
Cc1c(NC(=O)c2cccnc2)c(=O)n(-c2ccccc2)n1C | inactive | inactive | – | – | inactive | – | inactive | 17.3% | 5.39% | – | – | –
CC(=O)Oc1cccc(C)c1 | inactive | inactive | 4.88% | -6.23% | inactive | inactive | inactive | – | – | – | – | –
Cc1ccccc1N=Nc1ccc(N=Nc2c(O)ccc3ccccc23)c(C)c1 | inactive | inactive | 3.72% | 9.83% | inactive | inactive | inactive | – | – | – | – | –
Nc1ccc(S(=O)(=O)c2ccc(N)cc2)cc1 | inactive | inactive | 2.8% | 7.07% | inactive | – | inactive | – | – | – | – | –
C=CCNC(N)=S | inactive | inactive | 5.67% | -1.15% | inactive | inactive | inactive | – | – | – | – | –
O=C(O)c1ccc(OCCCOc2ccc(C(=O)O)cc2)cc1 | inactive | inactive | 0.28% | 9.9% | inactive | inactive | inactive | – | – | – | – | –
CCOc1ccc(C(=O)OCCN(CC)CC)cc1 | inactive | inactive | 11.5% | 3.64% | inactive | inactive | inactive | – | – | – | – | –
CN1CCCN=C1COC(=O)C(O)(c1ccccc1)C1CCCCC1 (centres undefined) | inactive | inactive | 2.78% | -4.74% | inactive | inactive | inactive | – | – | – | – | –
CCCCCCCC(=O)OCC(COC(=O)CCCCCCC)OC(=O)CCCCCCC | inactive | inactive | 4.54% | – | inactive | inactive | inactive | – | – | – | – | –
CC(C)CCCC(C)CCCC(C)CCCCC(C)CCCC(C)CCCC(C)C (centres undefined) | inactive | inactive | -0.284% | 17.5% | inactive | inactive | inactive | – | – | – | – | –
O=C(O)CCCCC1CCSS1 (centres undefined) | 11.4 µM (active) | inactive | 5.2% | 12.3% | inactive | – | inactive | – | – | – | – | –
Cc1cc(OI)c(C(C)C)cc1-c1cc(C(C)C)c(OI)cc1C | inactive | inactive | – | – | – | 7.94 µM (active) | – | – | – | – | – | –
CC(=O)Oc1cccc(O)c1 | inactive | inactive | 4.48% | 12.6% | inactive | – | inactive | – | – | – | – | –
O=C(c1ccccc1)C(O)c1ccccc1 (centres undefined) | inactive | inactive | – | -14.9% | inactive | inactive | inactive | – | – | – | – | –
